# Reference: the antibiotic and cytotoxicity screens of Wong et al. (2023)
# Among all 39,000 compounds or so, about 1,500 (3.8%) were called active. For the sample, actives were picked, then their nearest neighbours and some compounds at random.
# Test system: HSkMC (human skeletal muscle cells)
# Test: cytotoxicity call (relative viability < 0.9)
# Conditions: 10 µM
row,Structure (SMILES),cytotoxicity call
1,Cc1c(N)nc([C@H](CC(N)=O)NC[C@H](N)C(N)=O)nc1C(=O)N[C@H](C(=O)N[C@H](C)[C@@H](O)[C@H](C)C(=O)N[C@H](C(=O)NCCc1nc(-c2nc(C(=O)NCCCNCCCCN)cs2)cs1)[C@@H](C)O)[C@@H](O[C@@H]1O[C@@H](CO)[C@@H](O)[C@H](O)[C@@H]1O[C@@H]1O[C@H](CO)[C@@H](O)[C@H](OC(N)=O)[C@@H]1O)c1c[nH]cn1,active
2,O=C1N[C@H](Cc2c[nH]c3ccccc23)COC(=O)[C@@H](Cc2ccc(F)cc2)CCC=CC[C@H]1CC(=O)N(CCO)Cc1ccccc1,inactive
3,C[C@@H]1CN([C@H](C)CO)C(=O)c2cc(NC(=O)Nc3ccc(C(F)(F)F)cc3)ccc2O[C@@H](C)CCCCO[C@H]1CN(C)Cc1ccc(C(=O)O)cc1,inactive
4,C[C@@H]1CN([C@@H](C)CO)C(=O)c2cccc(NS(=O)(=O)c3ccc(Cl)cc3)c2O[C@H]1CN(C)C(=O)Nc1ccc(C(F)(F)F)cc1,inactive
5,C[C@H]1CN([C@@H](C)CO)C(=O)c2c(c3ccccc3n2C)-c2ccccc2CO[C@H]1CN(C)Cc1ccccc1C(F)(F)F,inactive
6,C[C@@H]1CCCCO[C@H](CN(C)C(=O)Nc2ccc(C(F)(F)F)cc2)[C@@H](C)CN([C@@H](C)CO)C(=O)c2cc(NC(=O)CCC(F)(F)F)ccc2O1,inactive
7,C=CCC[C@@H](Cc1ccc(F)cc1)C(=O)OC[C@@H](Cc1c[nH]c2ccccc12)NC(=O)[C@@H](CC=C)CC(=O)N(CCO)Cc1ccccc1,active
8,C[C@H](CO)N1C[C@H](C)[C@H](CN(C)C(=O)Nc2ccc(F)cc2)Oc2ccc(NC(=O)CCCCCC(=O)Nc3ccccc3N)cc2C1=O,inactive
9,CC(/C=C/C(=O)NO)=C\c1cccc(OC[C@@H]2[C@H]3C[C@H]4c5[nH]c6ccccc6c5CCN4C[C@@H]3CC[C@@H]2O)c1,inactive
10,COc1ccc(CN(C)C[C@@H]2OCCCC[C@H](C)Oc3ccc(NC(=O)c4ccccc4)cc3C(=O)N([C@H](C)CO)C[C@H]2C)cc1,inactive
11,CCOC(=O)c1ccc(N)cc1,inactive
12,Cc1noc(C)c1S(=O)(=O)Nc1ccc2c(c1)C(=O)N([C@H](C)CO)C[C@@H](C)[C@@H](CN(C)Cc1ccc(Cl)c(Cl)c1)OCCCC[C@H](C)O2,active
13,C[C@@H]1CN([C@@H](C)CO)C(=O)Cc2cc(NC(=O)Nc3ccc(F)cc3)ccc2O[C@@H]1CN(C)S(C)(=O)=O,inactive
14,C[C@@H]1CN([C@H](C)CO)C(=O)c2cc(NC(=O)Nc3ccc4c(c3)OCO4)ccc2O[C@@H](C)CCCCO[C@H]1CN(C)Cc1ccccc1,inactive
15,C[C@@H]1CN([C@H](C)CO)C(=O)c2cc(NC(=O)Nc3ccc(C(F)(F)F)cc3)ccc2O[C@@H](C)CCCCO[C@@H]1CN(C)S(=O)(=O)c1cn(C)cn1,inactive
16,C[C@@H]1CN([C@H](C)CO)C(=O)c2cccc(NC(=O)Nc3ccc(C(F)(F)F)cc3)c2O[C@@H]1CN(C)C(=O)Nc1ccc2c(c1)OCO2,inactive
17,C[C@@H]1CN([C@@H](C)CO)C(=O)Cc2cc(NC(=O)Cn3cnnn3)ccc2O[C@@H]1CN(C)CC1CCCCC1,inactive
18,O=C(NCc1csnn1)c1csnn1,inactive
19,C[C@@H]1CN([C@H](C)CO)C(=O)Cc2cc(NC(=O)Nc3ccc(C(F)(F)F)cc3)ccc2O[C@@H]1CN(C)Cc1ccccc1,active
20,COc1ccc(CN(C)C[C@H]2OCCCC[C@H](C)Oc3ccc(NS(=O)(=O)c4ccc(OC)cc4)cc3C(=O)N([C@H](C)CO)C[C@@H]2C)cc1,inactive
21,C[C@@H]1CN([C@H](C)CO)C(=O)c2cc(NC(=O)Nc3ccc(F)cc3)ccc2O[C@@H]1CN(C)C(=O)Nc1cccc2ccccc12,active

row,Structure (SMILES),cytotoxicity call
1,O=C(O)CCNC(=O)c1ccccc1 [listing 1 of 2 here],inactive
2,Cc1ccc(S(=O)(=O)C[C@H](C)N2CCOCC2)c(S(=O)(=O)C[C@@H](C)N2CCOCC2)c1,inactive
3,C[C@H]1CN([C@@H](C)CO)C(=O)c2cccc(NC(=O)Nc3cccc4ccccc34)c2O[C@H]1CN(C)Cc1ccc(Cl)c(Cl)c1,inactive
4,CC(C)NC(=O)N1Cc2cc(C(=O)NC3CCCCC3)nc(-c3cccc(-c4cccnc4)c3)c2[C@@H]1CCO,inactive
5,Fc1cccc(-c2csc(COc3ccccc3Cl)n2)c1,inactive
6,Cc1sc(Nc2ccccc2)nc1-c1ccc(Cl)cc1,inactive
7,Cc1noc(C)c1NC(=O)Nc1ccc2c(c1)C(=O)N([C@H](C)CO)C[C@@H](C)[C@H](CN(C)Cc1ccc(-c3ccccc3)cc1)O2,inactive
8,O=C(Nc1ccc(-c2nc3ccc(NC(=O)c4ccc(NC(=O)c5cccc6ccccc56)cc4)cc3[nH]2)cc1)c1ccc(NC(=O)c2cccc3ccccc23)cc1,inactive
9,C[C@H]1CN([C@@H](C)CO)C(=O)Cc2cc(NS(=O)(=O)c3ccccc3)ccc2O[C@H]1CN(C)Cc1ccc(Oc2ccccc2)cc1,inactive
10,COC(=O)C=Cc1cc(OC)c(OC)c(OC)c1,inactive
11,O=C(Nc1ccc(C(F)(F)F)cc1)Nc1ccc2c(c1)[C@H]1C[C@@H](CC(=O)N3CCc4ccccc4C3)O[C@H](CO)[C@H]1O2,inactive
12,O=C(O)CNC(=O)[C@H]1COc2ccccc2O1,inactive
13,Nc1ncnc(Cl)c1N,inactive
14,C=CCC[C@H](Cc1ccc(F)cc1)C(=O)O[C@@H](CNC(=O)[C@@H](CC=C)CC(=O)N[C@H](CO)Cc1ccccc1)c1ccccc1,active
15,COc1ccc(NC(=O)N2CCCCN3[C@H](CN(C)C(C)=O)[C@H](c4ccc(C#Cc5ccccc5)cc4)[C@@H]3C2)cc1,active
16,Cc1cn(-c2cc(NC(=O)c3ccc(C)c(Nc4nccc(-c5cnccn5)n4)c3)cc(C(F)(F)F)c2)cn1,active
17,C[C@@H]1CN([C@@H](C)CO)C(=O)c2cc(NC(=O)Nc3ccccc3)ccc2O[C@@H](C)CCCCO[C@H]1CN(C)Cc1ccc(C(F)(F)F)cc1,active
18,C[C@@H]1CCCCO[C@H](CN(C)Cc2ccc(C(F)(F)F)cc2)[C@@H](C)CN([C@@H](C)CO)C(=O)c2cc(NS(=O)(=O)c3ccc(Cl)cc3)ccc2O1,active
19,C[C@H](CO)N1C[C@H](C)[C@H](CN(C)Cc2ccc(C(=O)Nc3ccccc3N)cc2)Oc2ccc(NC(=O)Nc3ccc(F)cc3)cc2CC1=O,inactive
20,COCC(=O)Nc1ccc2c(c1)OC[C@@H](C)N(Cc1ccccc1OC)C[C@@H](C)[C@@H](OC)CN(C)C2=O,inactive
21,O=[N+]([O-])c1ccc(/C=C/CN(C/C=C/c2ccc([N+](=O)[O-])cc2)CCCNS(=O)(=O)c2cccc3cnccc23)cc1,inactive

row,Structure (SMILES),cytotoxicity call
1,COc1ccc2cc(C(C)C(=O)O)ccc2c1 (stereo unspecified),inactive
2,O=C(NC1(c2ccccc2)CC1)c1c(CN2CCC(N3CCCCC3)CC2)c(-c2cccc(C(F)(F)F)c2)nc2cc(Br)ccc12,active
3,C[C@H]1CN([C@@H](C)CO)C(=O)Cc2cc(NC(=O)Nc3ccc(F)cc3)ccc2O[C@H]1CN(C)Cc1ccc(C(F)(F)F)cc1,active
4,O=C(CCCl)NCCc1ccccc1,inactive
5,C[C@@H]1CN([C@@H](C)CO)C(=O)Cc2cc(NC(=O)Nc3ccc4c(c3)OCO4)ccc2O[C@H]1CN(C)Cc1ccc(Oc2ccccc2)cc1,inactive
6,COc1ccc(S(=O)(=O)Nc2ccc3c(c2)C(=O)N([C@H](C)CO)C[C@H](C)[C@@H](CN(C)Cc2ccc(Oc4ccccc4)cc2)O3)cc1,active
7,O=C(CCCCCNC(=O)OCCCCO[C@H]1C[C@@H](c2ccc(C(F)(F)F)cc2)C=C(C(=O)N2CCN(Cc3ccccc3)CC2)O1)NO,inactive
8,CC(C)n1c(C=CC(O)CC(O)CC(=O)[O-])c(-c2ccc(F)cc2)c2ccccc21.[Na+] (stereo unspecified),inactive
9,C[C@@H]1CN([C@H](C)CO)C(=O)c2cccc(NS(=O)(=O)c3ccc(Cl)cc3)c2O[C@H]1CN(C)Cc1ccc(-c2ccccc2)cc1,inactive
10,O=C(C[C@@H]1CC[C@@H](NC(=O)Cc2ccccn2)[C@H](CO)O1)NCCc1ccncc1,inactive
11,Nc1ncccc1-c1nc2ccc(-c3ccccc3)nc2n1-c1ccc(C2(N)CCC2)cc1,active
12,COC(=O)[C@H](Cc1ccccc1)NC(=O)[C@@H](N)CC(=O)O,inactive
13,Cc1nn(C[C@@H](O)Cn2cnc3c2c(=O)n(C)c(=O)n3C)c(C)c1Br,inactive
14,COc1ccc(C[C@H](N)C(=O)N[C@H]2[C@@H](O)[C@@H](n3cnc4c(N(C)C)ncnc43)O[C@@H]2CO)cc1,active
15,C[C@@H]1CCCCO[C@H](CN(C)C(=O)CCC(F)(F)F)[C@H](C)CN([C@@H](C)CO)C(=O)c2cc(NC(=O)Nc3ccc4c(c3)OCO4)ccc2O1,inactive
16,C[C@@H]1CN([C@H](C)CO)C(=O)c2cccc(NC(=O)Nc3ccccc3)c2O[C@@H]1CN(C)C(=O)Nc1cccc2ccccc12,inactive
17,Cc1ccccc1S(=O)(=O)N(C)C[C@@H]1Oc2ccc(NC(=O)Nc3ccc(Cl)c(Cl)c3)cc2CC(=O)N([C@@H](C)CO)C[C@@H]1C,active
18,O=C(O)CCNC(=O)c1ccccc1 [listing 2 of 2 here],inactive
19,COc1ccccc1C#Cc1ccc2c(c1)O[C@H](CN(C)Cc1ccncc1)[C@@H](C)CN([C@H](C)CO)S2(=O)=O,inactive
